Hits are enriched below; roughly 10% of the tested compounds scored in any of these assays.
G9a inh = qHTS Assay for Inhibitors of Histone Lysine Methyltransferase G9a; AID 504332, 2011; Histone-lysine N-methyltransferase EHMT2 (Homo sapiens), Q96KQ7; Potency, µM (titrated, usually from 102 µM), inactives show top-dose activity, negative = inhibition, most hits filed as inhibitors; G9a H3K9 monomethylation, AlphaScreen, 2 h; hit rate 8.8% among 350,000; note: % is set by controls: 0 for no effect and ±100 for the full control effect; nearly all actives have a fitted effect of over 75% in size
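Chemiluminescent proximity detection of H3K9 monomethylation, read after 10 min bead incubation in the dark. Reaction: 20 nM G9a, 500 nM biotin-H3K9 peptide, 20 uM SAM cofactor, 2 h, room temperature, following 15 min enzyme-compound preincubation.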
JMJD2A Tudor = qHTS Assay for Inhibitors of JMJD2A-Tudor Domain; Lysine-specific demethylase 4A (Homo sapiens), O75164; AlphaScreen JMJD2A-Tudor / H3K4me3 peptide binding; Potency, µM (doses to about 114 µM), without a hit: at the highest dose activity change, negative = inhibition, hits mostly inhibitors; hit rate 4.4% among 390,000; AID 504339, 2011; note: % is set by controls: 0 for no effect and ±100 for the full control effect; nearly all actives have a fitted effect of over 50% in size
HP1b binding inh = HTS for Inhibitors of HP1-beta Chromodomain Interactions with Methylated Histone Tails; hit rate 0.56% among 390,000; Potency, µM (doses to about 114 µM), without a hit: at the highest dose activity change, negative = inhibition, most hits filed as inhibitors; AlphaScreen HP1-beta / biotin-H3K9me3 peptide binding; AID 540317, 2011; Chromobox protein homolog 1 (Homo sapiens), P83916; note: nearly all actives have a fitted effect of over 70% in size
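Compound inhibition of the preformed complex between 50 nM HP1-beta and 50 nM biotinylated H3K9me3 peptide was read by AlphaScreen. Buffer was PBS pH 7.4 with 0.01% Tween-20. Incubations ran 30 min at room temperature, with 10 ug/mL donor/acceptor beads.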
GLS inhibitor = qHTS for Inhibitors of Glutaminase (GLS). Glutaminase kidney isoform, mitochondrial (Homo sapiens), O94925. GLS enzymatic activity, qHTS titration. Potency, µM (top dose mostly 45.5 µM), without a hit: at the highest dose activity change, negative = inhibition, usual class: inhibitors. hit rate 0.21% among 410,000; note: % is set by controls: 0 for no effect and ±100 for the full control effect
Target sequence (O94925 whole entry, looked up, canonical isoform): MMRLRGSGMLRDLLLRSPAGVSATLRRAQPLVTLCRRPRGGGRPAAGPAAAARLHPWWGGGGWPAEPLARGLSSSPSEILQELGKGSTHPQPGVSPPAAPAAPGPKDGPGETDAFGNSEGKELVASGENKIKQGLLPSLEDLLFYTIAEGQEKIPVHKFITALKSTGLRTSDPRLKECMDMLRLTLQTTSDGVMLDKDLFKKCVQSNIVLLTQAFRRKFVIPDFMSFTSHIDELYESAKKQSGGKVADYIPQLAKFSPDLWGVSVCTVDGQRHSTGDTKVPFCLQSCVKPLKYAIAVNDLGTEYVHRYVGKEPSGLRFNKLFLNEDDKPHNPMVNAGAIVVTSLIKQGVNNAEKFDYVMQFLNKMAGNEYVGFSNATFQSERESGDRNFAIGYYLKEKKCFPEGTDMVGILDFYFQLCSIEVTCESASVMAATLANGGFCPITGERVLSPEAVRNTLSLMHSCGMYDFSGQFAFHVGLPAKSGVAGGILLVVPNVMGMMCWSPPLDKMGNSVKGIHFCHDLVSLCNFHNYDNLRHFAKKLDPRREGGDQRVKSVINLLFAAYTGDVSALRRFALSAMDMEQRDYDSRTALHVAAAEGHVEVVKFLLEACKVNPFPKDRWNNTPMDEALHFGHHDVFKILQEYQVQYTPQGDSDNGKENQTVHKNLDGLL
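hKGA in 45 mM KH2PO4 pH 8.2, 0.02% Tween-20 with pin-transferred compounds; 1 mM L-glutamine (stock) plus glutamate oxidase/HRP/Amplex Red coupling added. Fluorescence read initially and after 30 min at RT.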
BAZ2B block = qHTS Assay for Inhibitors of BAZ2B; Bromodomain adjacent to zinc finger domain protein 2B (Homo sapiens), Q9UIF8; AlphaScreen BAZ2B-H3K14Ac peptide displacement; Potency, µM (top dose mostly 114 µM), for the others: at the top dose activity change, negative = inhibition, actives largely listed as inhibitors; hit rate 4.4% among 360,000; AID 504333, 2011; note: % is set by controls: 0 for no effect and ±100 for the full control effect; nearly all actives have a fitted effect of over 60% in size
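AlphaScreen displacement: compounds (up to 110uM) incubated 30 min at room temperature with a preformed 50 nM BAZ2B/50 nM biotinylated H3K14Ac peptide complex in PBS pH 7.4 with Tween-20. Donor and acceptor beads at 10 ug/mL final added, 20 min light-protected before reading.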
* = called active by the depositor; ? = inconclusive; nt = no result shown; [ ] = another dose, or the depositor's remark. Calls come from the whole dose curve; as a rule, active = well fitted curve in the direction sought with a large enough effect; inconclusive = small, poorly fitted or top-dose-only effect, or another doubt; inactive = no such curve, though single readings can be large; an effect the other way counts as inactive or inconclusive. Potency is the fitted concentration of half-maximal effect.

SMILES	G9a inh	JMJD2A Tudor	HP1b binding inh	GLS inhibitor	BAZ2B block
O=C(Nc1ccc2c(c1)OCCO2)C(CCc1ccccc1)N1CCC(Cc2ccccc2)CC1 (configuration not stated)	nt	nt	nt	4.8%	nt
Cc1nn(-c2ccccc2)c(Cl)c1/C=N/NC(N)=O	-5.2%	-9.3%	8.7%	10.2%	-20.0%
O=C(NCc1ccco1)c1ccc(Oc2ccccc2)cc1	?	-31.5%	-2.0%	-8.2%	-12.9%
COc1ccc(NC(=O)N(C2CCCCC2)C(C)c2cccnc2)c(OC)c1 (configuration not stated)	-9.4%[59 µM]	-27.6%	10.8%	28.7%	-27.6%
CCc1ccc(-n2nc(CO)c(C(=O)NCc3ccccn3)n2)cc1	?	-7.2%	61.0%	4.3%	-29.8%
O=C(c1ccc(Cl)c(S(=O)(=O)N2CCCC2)c1)N1CCN(c2ccccc2)CC1	-32.2%	12.6µM*	?	?	-20.7%
O=C(CN1C(=O)NC2(CCCC2)C1=O)Nc1ccccc1F	9.1%[59 µM]	-19.7%	-3.5%	-4.4%	1.1%
Cn1c(=O)c(C(=O)COC(=O)c2cc(-c3ccco3)nc3ccccc23)c(N)n(CC2CC2)c1=O	6.31µM*	nt	nt	nt	?
Cc1[nH]c2c(C)cccc2c1CCNS(=O)(=O)c1cccc([N+](=O)[O-])c1	?	?	?	26.8%	50.1µM*
O=C(NCc1ccccc1)c1ccc(S(=O)(=O)N2CCCCCC2)cc1	nt	nt	nt	0.2%	nt
O=c1c(Cl)c(NCCCO)cnn1-c1nc2ccccc2[nH]1	5.6%[12.7 µM]	-21.2%[11.4 µM]	-0.7%	15.0%	50.1µM*
CC(OC(=O)CCCN=C1NS(=O)(=O)c2ccccc21)C(=O)N(C)c1ccccc1 (configuration not stated)	39.8µM*	0.0%	26.9%	7.1%	12.6%
Clc1nc2ccccc2cc1/C=N/Nc1nc2ccccc2[nH]1	-0.7%[59 µM]	-26.6%	34.6%	3.6%	-37.6%
FC(F)(F)c1ccccc1-c1nc(NCc2cccnc2)c2ccccc2n1	-2.2%[0.501 µM]	nt	nt	nt	nt
CC1(C(=O)NS(=O)(=O)c2cccc(C#N)c2)CCN1C(=O)c1ccco1 (configuration not stated)	nt	nt	nt	7.6%	nt
Cc1cc(C)c2nc(-c3ccncc3)cc(C(=O)N3CCN(Cc4ccccc4Cl)CC3)c2c1	?	?	2.6%	-6.3%	?
O=C(CSc1nc2ncccc2[nH]1)c1cccc([N+](=O)[O-])c1	39.8µM*	-27.2%	8.9%	13.3%	6.9%
O=C(CSc1nnc(-c2ccccc2)n1-c1ccc(Cl)cc1)NNC(=S)Nc1ccccc1	10µM*	-6.4%[57.1 µM]	31.5%	14.3%	-4.9%
O=C(Cc1ccccc1[N+](=O)[O-])OCc1cccc([N+](=O)[O-])c1	-36.4%	nt	nt	nt	-38.7%
CC(/C=N/n1c(-c2ccc(C)cc2)n[nH]c1=S)=C\c1ccco1	1.26µM*	?	?	-12.6%	-29.1%
Cc1ccc2c(c1)-c1onc(C(=O)N3CCN(c4ccc(Cl)cc4)CC3)c1CO2	-4.1%[59 µM]	-2.0%	61.4%	6.9%	-2.2%
Cc1ccc(OCC(=O)N(C)CC(=O)Nc2ccc(N3CCOCC3)cc2)cc1	4.5%[0.501 µM]	-12.4%	10.1%	55.6%	-7.6%
COc1ccc(N2CCN(C(=O)COC(=O)CSc3ccccc3)CC2)cc1	15.8µM*	?	-12.3%	12.9%	?
COc1cccc(C(=O)N2CCOCC2)c1	0.0%	5.2%	28.4%	1.1%	-8.4%
O=C(CSc1n[nH]c(-c2ccccc2)n1)NCCc1ccccc1	8.2%[59 µM]	2.9%	31.3%[57 µM]	5.1%	7.8%
SMILES	G9a inh	JMJD2A Tudor	HP1b binding inh	GLS inhibitor	BAZ2B block
O=C(CSc1ncccn1)Nc1ccc2[nH]c(=O)[nH]c2c1	14.1µM*	-6.2%	25.7%	-2.4%	9.3%
c1ccc(C(c2ccccc2)N2CCN(Cc3nc(-c4cnccn4)no3)CC2)cc1	?	-10.9%	42.7%	2.3%	-22.0%
COc1cccc([C@@H]2CC=C(C(=O)O)[C@H](c3ccc(C)cc3)N2S(=O)(=O)c2ccc(C)cc2)c1	nt	-5.5%	32.5%	3.1%	nt
C=CCOc1c(Br)cc(CNc2nccs2)cc1OC	11.2µM*	?	0.8%	-7.6%	?
COc1ccc(-c2ccc3c(c2)S(=O)(=O)c2cccc(C(=O)NC[C@@H]4CCCO4)c2C3=O)cc1OC	7.3%[2.33 µM]	39.8µM*	11.6%	-11.5%	?
CCCN1Cc2cccc(C(=O)Nc3ccc(OC)cc3OC)c2C1=O	-3.9%[59 µM]	-13.3%	21.4%	-0.2%	nt
CCCS(=O)(=O)c1c(S(=O)(=O)CCC)c2cnccn2c1C(=O)c1ccc(OC)cc1	50.1µM*	-12.4%	59.5%	1.4%	-16.6%
CCOc1ccc(CN(CCc2ccc3c(c2)OCO3)Cc2cc(OC)c(OC)cc2OC)cc1	2.82µM*	8.91µM*	11.2µM*	0.2%	28.2µM*
CCC(=O)Nc1cccc(C2=NOC3(C2)C[C@@H](C(N)=O)N(C(=O)COc2ccc(Cl)cc2)C3)c1 (some centres not stated)	-8.1%[12.7 µM]	-13.3%	22.3%	3.2%	0.7%
CCOc1ccc(S(=O)(=O)N2CCN(c3cccc(C(F)(F)F)c3)CC2)cc1OCC	-1.4%[59 µM]	-13.3%	27.3%	0.0%	2.0%
O=C(NCCc1nnc2ccc(NCCCN3CCOCC3)nn12)c1ccccc1	69.1%	2.1%	27.3%	1.0%	-15.1%
CCc1nn(CC(=O)NC(C)C)c(=O)c2cc3cc(F)ccc3n12	-9.8%[59 µM]	-7.3%	17.9%	5.4%	-2.0%
Cc1cccc(NC(=O)/C(=C\c2ccco2)NC(=O)c2cccs2)c1	31.6µM*	89.1µM*	?	-8.7%	3.1%[57.1 µM]
CCn1c(CC(=O)Nc2cccc(OC)c2)nnc1SCC(=O)N1CCN(c2ccccc2)CC1	12.6µM*	-24.7%	6.3%	6.1%	-28.2%
O=C(Cc1ccc(NC(=O)C2CCN(C(=O)C3CCC3)CC2)cc1)Nc1ccc(C(=O)N2CCOCC2)cc1	nt	-16.4%	21.1%	-4.6%	nt
O=c1cc(O)n(-c2ccc(F)cc2)c(=S)[nH]1	31.6µM*	-3.4%	32.7%	15.5%	-1.5%
CCCCN(C=O)c1c(CC)nc2c(OCc3ccc(C(F)(F)F)cc3)cccn12	nt	nt	nt	-1.5%	nt
CN(C)S(=O)(=O)c1ccc(C(=O)NN2C(=O)NC3(CCCCC3)C2=O)cc1	-7.4%	-8.2%	26.3%	-5.6%	11.0%
Cc1cc(S(=O)(=O)NCC(c2ccc(N(C)C)cc2)N2CCOCC2)ccc1F (configuration not stated)	-21.2%[12.7 µM]	?	-6.0%	22.2%	?
